Results on seven compounds are retold here after PubChem BioAssay (Tox21).

Several values for one entry are separate records, joined by “and”; a condition that tells them apart may be missing. Equal entries are not always repeated. Inconclusive results are not listed. A structure can be active in one record and inactive in another. Activity calls are given as the source filed them. Unless noted, calls come from the whole dose curve.

The nature of assay [1]: Nuclear factor erythroid 2-related factor 2/antioxidant responsive element (Nrf2/ARE) small molecule agonists: qHTS cell viability counter screen in human keratinocytes (AID 1919968; active = well fitted curve in the direction sought with a large enough effect in the repeat runs; an effect the other way counts as inactive or inconclusive; note: nearly all actives have a fitted effect of over 55% in size; note: potency is the fitted concentration of half-maximal effect). In a few lines:
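KeratinoSens HaCaT cells, 1,500/well, preincubated 5 h, then exposed to compounds in DMSO for 23 h at 37 C/5% CO2. Viability read as CellTiter-Fluor fluorescence after 1 h, in the same wells as the ARE-luciferase read.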
On the technique in general: Quantitative high-throughput screening tests each substance at several concentrations.

Assay [2] in a line: Nuclear factor erythroid 2-related factor 2/antioxidant responsive element (Nrf2/ARE) small molecule agonists: luciferase reporter gene qHTS assay in human keratinocytes (AID 1919969). Note: nearly all actives have a fitted effect of over 35% in size. Note: potency is the fitted concentration of half-maximal effect. For orientation: Reporter assays use an easily measured gene product as a stand-in for the process of interest.
In assay [3] the target is Gonadotropin-releasing hormone receptor (Homo sapiens) (UniProt P30968). The experiment in a line: Human gonadotropin-releasing hormone receptor (GnRHR) small molecule agonists, calcium flux assay in GnRHR-HEK293 cells (AID 1920063). Note: nearly all actives have a fitted effect of over 35% in size. In a few lines: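 HEK293 cells stably expressing human GnRHR were dye-loaded for 1 h at 37 C. Compound was added in agonist mode and fluorescence (Ex/Em 480/540) recorded kinetically for 3 min. Fifteen concentrations, triplicates.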
Gonadotropin-releasing hormone receptor (Homo sapiens), sequence (P30968 whole entry, looked up): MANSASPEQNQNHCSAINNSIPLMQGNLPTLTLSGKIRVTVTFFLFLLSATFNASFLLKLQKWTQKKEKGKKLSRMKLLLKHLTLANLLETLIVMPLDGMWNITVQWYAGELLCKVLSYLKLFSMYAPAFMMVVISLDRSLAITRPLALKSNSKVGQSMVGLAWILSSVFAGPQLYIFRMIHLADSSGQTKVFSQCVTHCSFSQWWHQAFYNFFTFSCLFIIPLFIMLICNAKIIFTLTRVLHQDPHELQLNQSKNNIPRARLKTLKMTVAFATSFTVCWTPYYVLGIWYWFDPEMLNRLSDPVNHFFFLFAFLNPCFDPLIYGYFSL
Background: A change in cytosolic calcium serves as a functional read-out for many receptors and channels.

Assay [4] addresses KiSS-1 receptor (Homo sapiens) (UniProt Q969F8). The experiment in a line: Human kisspeptin (KISS1R) small molecule agonists, calcium flux assay in KISS1R-HEK293 cells (AID 1920064; active = well fitted curve in the direction sought with a large enough effect in the repeat runs; an effect the other way counts as inactive or inconclusive). In a few lines:
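HEK293 cells stably expressing human KISS1R were loaded with calcium dye for 1 h at 37 C, then given compound; fluorescence (Ex/Em 480/540) was read kinetically for 3 min. Fifteen concentrations, triplicate.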

A short description of assay [5]: G protein-coupled receptor (GPCR) small molecule agonists, calcium flux assay: HEK293 wild type cell line counter screen (AID 1920065). The procedure, abridged: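 Wild-type HEK293 cells plated 18 h, loaded with calcium dye 1 h at 37 C, then compounds added in agonist mode (ATP as positive control). Kinetic fluorescence Ex/Em 480/540 recorded 3 min at 1 sec intervals; 15 concentrations, triplicate.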

A short description of assay [6]: p53 small molecule agonists, cell-based qHTS assay with human liver microsomes: qHTS cell viability counter screen (AID 1963579). Note: nearly all actives have a fitted effect of over 45% in size. In a few lines: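 p53RE-bla cells (4,000/well) were pre-incubated 5 h at 37 C, then given compounds in DMSO plus human liver microsomes (0.5 mg/mL final) and NADPH (0.5 mg/mL final) for 16 h at 37 C. Viability was read by CellTiter-Glo luminescence.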

Assay [7] in a line: p53 small molecule agonists, cell-based qHTS assay with rat liver microsomes: qHTS cell viability counter screen (AID 1963580). Note: nearly all actives have a fitted effect of over 45% in size. Note: potency is the fitted concentration of half-maximal effect. The procedure, abridged:
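p53RE-bla HCT-116 cells were exposed 16 h at 37 C to compounds with rat liver microsomes (0.5 mg/mL) and NADPH (0.5 mg/mL). Viability was measured in the same wells as ATP content by CellTiter-Glo luminescence.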

Assay [8] is described as follows: p53 small molecule agonists, cell-based qHTS assay: qHTS cell viability counter screen (AID 1963581). Note: nearly all actives have a fitted effect of over 45% in size. Note: potency is the fitted concentration of half-maximal effect. In a few lines:
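p53RE-bla HCT-116 cells, compounds added 5 h after plating and incubated 16 h at 37 C. Cytotoxicity measured in the same wells as intracellular ATP by CellTiter-Glo luminescence after 30 min at room temperature.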

A short description of assay [9]: p53 small molecule agonists, cell-based qHTS assay (AID 1963582; active = well fitted activation curve with a large enough effect in the signal ratio in the repeat runs, not every such curve was filed as active; the % refers to the signal ratio). The procedure, abridged: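 p53RE-bla reporter cells, compounds added in DMSO after 5 h plating, incubated 16 h at 37 C. Beta-lactamase read via 2 h room-temperature LiveBLAzer B/G FRET substrate, fluorescence intensity.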
Assay [10] addresses 5-hydroxytryptamine receptor 2A (Homo sapiens) (UniProt P28223). The assay can be described thus: 5-hydroxytryptamine receptor 2A (HTR2A) small molecule antagonists, cell-based qHTS assay (AID 1963586). Note: nearly all actives have a fitted effect of over 45% in size. Note: potency is the fitted concentration of half-maximal effect. In a few lines:
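Antagonist-mode intracellular calcium assay: DOI (4 nM) added after 5 min compound pre-incubation at room temperature to dye-loaded HTR2A-CHO cells. Fluorescence followed for 3 min, sampled every second.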

For assay [11] the target is unchanged. The assay can be described thus: 5-hydroxytryptamine receptor 2A (HTR2A) small molecule agonists, cell-based qHTS assay (AID 1963587). Note: nearly all actives have a fitted effect of over 30% in size. In a few lines:
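CHO cells stably expressing human HTR2A, plated 18 h, loaded with calcium dye 1 h at 37 C. Agonist mode: compounds added and intracellular calcium fluorescence recorded kinetically for 2 min at 1 sec intervals.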

The target in assay [12] is Muscarinic acetylcholine receptor M1 (Homo sapiens) (UniProt P11229). The assay can be described thus: Cholinergic receptor muscarinic 1 (CHRM1) small molecule antagonists, cell-based qHTS assay (AID 1963588). Note: nearly all actives have a fitted effect of over 40% in size. Note: potency is the fitted concentration of half-maximal effect. The procedure, abridged: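 CHRM1-CHO calcium-flux assay, antagonist mode. Cells were seeded 18 h, dye-loaded 1 h at 37 C and given compound for 5 min at RT, then acetylcholine was added at 50nM. FDSS fluorescence was read 3 min; 15 concentrations, three runs.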
Muscarinic acetylcholine receptor M1 (Homo sapiens), sequence (P11229 whole entry, looked up): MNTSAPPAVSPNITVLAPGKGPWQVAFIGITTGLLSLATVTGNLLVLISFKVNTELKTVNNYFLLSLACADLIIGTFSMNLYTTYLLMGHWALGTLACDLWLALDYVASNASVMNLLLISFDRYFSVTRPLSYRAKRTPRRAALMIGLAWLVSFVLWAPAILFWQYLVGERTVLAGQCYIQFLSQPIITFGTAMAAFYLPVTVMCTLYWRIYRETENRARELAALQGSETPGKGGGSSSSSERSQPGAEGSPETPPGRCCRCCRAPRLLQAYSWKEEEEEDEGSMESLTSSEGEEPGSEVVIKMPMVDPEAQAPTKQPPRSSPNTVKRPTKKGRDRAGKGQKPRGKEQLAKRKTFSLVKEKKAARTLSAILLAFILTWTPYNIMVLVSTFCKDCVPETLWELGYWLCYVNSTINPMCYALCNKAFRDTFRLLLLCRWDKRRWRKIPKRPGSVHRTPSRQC

The target is the same in assay [13]. The experiment in a line: Cholinergic receptor muscarinic 1 (CHRM1) small molecule agonists, cell-based qHTS assay (AID 1963589). Note: nearly all actives have a fitted effect of over 35% in size. In a few lines: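 CHO cells stably expressing human CHRM1 were loaded with calcium dye for 1 h at 37 C, then compound was added in agonist mode. Intracellular calcium fluorescence was followed kinetically at 1 s intervals. Fifteen concentrations were tested in three independent runs.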

The nature of assay [14]: cAMP Responsive Elements (CRE) small molecule agonists, cell-based qHTS assay (AID 1963590). The procedure, abridged: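 CRE-bla HEK 293T cells, 2,000/well in DMEM with 10% dialyzed FBS and 25 mM HEPES, pre-incubated 18 h at 37 C, then exposed to compound 3 h at 37 C. Beta-lactamase reporter read with LiveBLAzer B/G FRET substrate after 2 h at room temperature.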
A short description of assay [15]: cAMP Responsive Elements (CRE) small molecule antagonists, cell-based qHTS assay (AID 1963591; active = well fitted inhibition curve with a large enough effect in the signal ratio in the repeat runs, not every such curve was filed as active; the % refers to the signal ratio). The procedure, abridged: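 CRE-bla HEK293T cells plated 18 h, then given compound plus NKH477 at 0.25 uM final for 3 h at 37C. Beta-lactamase reporter read with LiveBLAzer B/G FRET substrate after 2 h at room temperature.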
Assay [16] concerns the target Beta-2 adrenergic receptor (Homo sapiens) (UniProt P07550). The experiment in a line: Adrenergic beta2 receptor (ADRB2) small molecule antagonists, cell-based qHTS assay (AID 1963592). Note: series mostly up to about 92 µM; nearly all actives have a fitted effect of over 50% in size. In a few lines:
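Cells (CHO, stable ADRB2 overexpression) incubated 18-20hr at 37C; compounds added from DMSO; agonist mix (1nM isoproterenol, 100uM IBMX, 25uM Ro-20-1724) added; 0.5hr RT; d2-cAMP and anti-cAMP-cryptate added; 1hr RT; 665/615 nm read.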

The target is the same in assay [17]. The experiment in a line: Adrenergic beta2 receptor (ADRB2) small molecule agonists, cell-based qHTS assay (AID 1963593).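 Note: CHO cells stably overexpressing human ADRB2.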 In a few lines: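 CHO cells stably over-expressing ADRB2 were plated overnight at 37C, then dosed with compounds plus a stimulation mix containing 100uM IBMX and 25uM Ro-20-1724 for 0.5hr at room temperature. cAMP was measured by HTRF competition, 1hr.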

Assay [18] addresses D(2) dopamine receptor (Homo sapiens) (UniProt P14416). The experiment in a line: Dopamine D2 receptor (DRD2) small molecule agonists, cell-based qHTS assay (AID 1963594). Note: nearly all actives have a fitted effect of over 35% in size. In a few lines: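 HEK293 cells stably expressing human DRD2, pre-treated with PDE inhibitor Ro20-1724 (0.1 mM final) and compound 10 min at room temperature, then stimulated with NKH477 (200nM […]) for 30 min. cAMP read by HTRF (665/620 nm).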

Assay [19] has the same target. The experiment in a line: Dopamine D2 receptor (DRD2) small molecule antagonists, cell-based qHTS assay (AID 1963595; active = well fitted inhibition curve with a large enough effect in the signal ratio in the repeat runs, with a control signal flat; the % refers to the signal ratio). The procedure, abridged: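 HEK293 cells stably expressing DRD2, preincubated with 0.1 mM Ro20-1724 and compounds 10 min, were stimulated with 200 nM NKH477 plus 12 nM quinpirole for 30 min at room temperature; cAMP measured by HTRF (665/620 nm).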

Assay [20] can be described thus: p53 small molecule agonists, cell-based qHTS assay with human liver microsomes (AID 1963577). In a few lines:
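p53RE-bla reporter cells were pre-incubated 5 h at 37 C, then treated with compounds plus human liver microsomes (0.5 mg/mL final) and NADPH (0.5 mg/mL final) for 16 h at 37 C. Beta-lactamase activity was read by LiveBLAzer fluorescence after 2 h at room temperature.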

5-hydroxytryptamine receptor 2A (Homo sapiens), sequence (P28223 whole entry, looked up): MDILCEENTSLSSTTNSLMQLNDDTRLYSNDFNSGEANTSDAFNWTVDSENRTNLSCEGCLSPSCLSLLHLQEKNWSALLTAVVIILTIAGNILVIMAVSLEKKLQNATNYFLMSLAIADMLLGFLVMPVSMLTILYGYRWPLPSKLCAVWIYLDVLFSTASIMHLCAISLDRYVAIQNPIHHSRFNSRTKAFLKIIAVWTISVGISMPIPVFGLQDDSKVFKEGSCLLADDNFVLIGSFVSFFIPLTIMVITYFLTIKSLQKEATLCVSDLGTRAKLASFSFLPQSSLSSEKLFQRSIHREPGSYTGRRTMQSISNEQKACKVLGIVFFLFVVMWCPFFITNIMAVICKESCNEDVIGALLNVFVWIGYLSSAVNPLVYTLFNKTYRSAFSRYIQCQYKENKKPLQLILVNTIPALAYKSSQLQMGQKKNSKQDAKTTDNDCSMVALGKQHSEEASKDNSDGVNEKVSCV
KiSS-1 receptor (Homo sapiens), sequence (Q969F8 whole entry, looked up): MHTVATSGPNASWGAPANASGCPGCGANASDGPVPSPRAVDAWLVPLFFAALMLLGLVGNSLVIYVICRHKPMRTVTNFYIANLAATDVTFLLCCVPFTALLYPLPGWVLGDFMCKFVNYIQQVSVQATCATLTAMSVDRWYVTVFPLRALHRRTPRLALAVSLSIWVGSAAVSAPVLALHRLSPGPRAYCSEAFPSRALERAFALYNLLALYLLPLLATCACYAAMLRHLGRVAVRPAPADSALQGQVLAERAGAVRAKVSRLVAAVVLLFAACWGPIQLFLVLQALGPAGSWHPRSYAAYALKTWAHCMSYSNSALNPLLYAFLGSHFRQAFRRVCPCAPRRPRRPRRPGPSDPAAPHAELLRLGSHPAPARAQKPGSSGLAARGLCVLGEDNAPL
D(2) dopamine receptor (Homo sapiens), sequence (P14416 whole entry, looked up): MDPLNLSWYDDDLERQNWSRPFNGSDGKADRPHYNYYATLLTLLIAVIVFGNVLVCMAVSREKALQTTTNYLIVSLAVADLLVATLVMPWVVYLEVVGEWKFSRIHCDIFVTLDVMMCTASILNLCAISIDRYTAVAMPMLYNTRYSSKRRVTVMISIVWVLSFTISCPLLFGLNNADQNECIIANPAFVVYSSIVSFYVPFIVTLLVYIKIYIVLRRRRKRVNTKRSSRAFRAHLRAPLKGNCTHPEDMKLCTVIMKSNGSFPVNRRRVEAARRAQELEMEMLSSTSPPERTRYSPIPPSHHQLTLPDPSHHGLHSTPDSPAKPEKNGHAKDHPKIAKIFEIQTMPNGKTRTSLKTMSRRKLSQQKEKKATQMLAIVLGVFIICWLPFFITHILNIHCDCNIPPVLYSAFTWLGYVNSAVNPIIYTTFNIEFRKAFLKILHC
Beta-2 adrenergic receptor (Homo sapiens), sequence (P07550 whole entry, looked up): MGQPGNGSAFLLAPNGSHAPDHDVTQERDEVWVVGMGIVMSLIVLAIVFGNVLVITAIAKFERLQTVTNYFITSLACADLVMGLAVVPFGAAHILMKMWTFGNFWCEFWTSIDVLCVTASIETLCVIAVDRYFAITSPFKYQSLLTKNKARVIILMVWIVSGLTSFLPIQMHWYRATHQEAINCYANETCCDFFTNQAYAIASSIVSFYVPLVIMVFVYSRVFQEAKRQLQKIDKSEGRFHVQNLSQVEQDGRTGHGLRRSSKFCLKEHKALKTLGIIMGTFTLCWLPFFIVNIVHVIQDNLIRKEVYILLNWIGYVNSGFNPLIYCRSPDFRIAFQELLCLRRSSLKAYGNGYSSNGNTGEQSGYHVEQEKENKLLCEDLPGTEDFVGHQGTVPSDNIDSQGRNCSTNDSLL

`CCOP(=S)(OCC)Oc1ccc([N+](=O)[O-])cc1`: the Potency result in assay [1], in assay [2], in assay [3], in assay [4], in assay [5] and in assay [6] was “inactive” each time. Moreover, the Potency entry in [7], in assay [8], in assay [9], in [10], in [11] and in assay [13] was “inactive” each time. Besides, the Potency result in [14], in assay [15], in [16], in assay [17], in [18] and in [19] was “inactive” each time. Also, in [12], the Potency was 9.54 µM (active) and 18.3 µM (active).
With `CN(C)C(=O)C(c1ccccc1)c1ccccc1`, the Potency result in assay [1], in assay [2], in assay [3], in assay [4], in [5] and in assay [7] was “inactive” in each case. Besides, the Potency entry in assay [8], in assay [9], in assay [10], in [11], in assay [12] and in assay [13] was “inactive” throughout. Besides, the Potency entry in [14], in assay [15], in assay [16], in assay [17], in [18] and in assay [19] was “inactive” in each case.
Regarding `COP(N)(=O)SC` (centres undefined), the Potency result in assay [1], in assay [2], in assay [3], in [4], in [5] and in assay [6] was “inactive” in each case. The Potency result in assay [7], in assay [8], in assay [9], in assay [10], in assay [11] and in assay [12] was “inactive” in each case. Also, the Potency entry in assay [13], in [14], in assay [15], in assay [16], in assay [17] and in [18] was “inactive” throughout. In addition, the Potency result in assay [19] was “inactive”.
On to `CCC[CH2][Sn]([Cl])([Cl])[CH2]CCC`, for which the Potency was 1.23 µM (active) and 2.17 µM (active) in assay [1]; 492 nM (active) and 969 nM (active) in [2]; 18.5 µM (active) and 45.8 µM (active) in assay [7]; 3.28 µM (active) and 4.08 µM (active) in assay [8]. Further, the Potency entry in assay [3], in assay [4], in [5], in [20], in assay [10] and in assay [11] was “inactive” throughout. Moreover, the Potency entry in assay [12], in assay [13], in [16], in assay [17], in [18] and in assay [19] was “inactive” throughout.
As to `CN1CCC(N(Cc2ccccc2)c2ccccc2)CC1`, the Potency entry in [1], in [2], in [3], in [4], in assay [5] and in assay [7] was “inactive” in each case. Further, the Potency result in assay [8], in [9], in assay [11], in assay [13], in assay [14] and in assay [15] was “inactive” in each case. Besides, the Potency result in assay [16] and in [18] was “inactive” throughout. Moreover, the results for the Potency in assay [10] and in assay [12] were 2590 nM (active) and 365 nM (active), respectively.
`COP(=S)(OC)SCN1C(=O)c2ccccc2C1=O`: the Potency entry in [1], in assay [3], in [4], in assay [5], in assay [6] and in assay [7] was “inactive” in each case. Moreover, the Potency result in assay [8], in [9], in assay [10], in assay [11], in assay [12] and in assay [13] was “inactive” throughout. The Potency result in assay [14], in [15], in [16], in assay [17], in assay [18] and in [19] was “inactive” throughout. The Potency in assay [2] is 61.6 µM (active) and 68.6 µM (active) and inactive.
Turning to `C(CCOCC1CO1)COCC1CO1` (centres undefined), the Potency entry in assay [1], in assay [3], in assay [4], in assay [5], in assay [6] and in assay [7] was “inactive” each time. Besides, the Potency result in [8], in assay [10], in assay [11], in assay [12], in assay [13] and in assay [14] was “inactive” in each case. Also, the Potency entry in [15], in [16], in assay [18] and in assay [19] was “inactive” throughout. Besides, the Potency in [2] was 30.2 µM (active).
